In all, about 360,000 compounds went through this assay and about 2,900 (0.81%) were called active. The sample holds actives, similar compounds and a random draw of the others, so the mix is not that of the screen.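 How the source made its calls: active means inhibition above the mean inhibition across every tested compound plus 3 SD (cut at about 22% in these data); inactive means the rest.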
Target: Perilipin-5 (Homo sapiens) + 1-acylglycerol-3-phosphate O-acyltransferase ABHD5 (Homo sapiens) (UniProt Q00G26+Q8WTS1)
Sequence (Q00G26 whole entry, looked up): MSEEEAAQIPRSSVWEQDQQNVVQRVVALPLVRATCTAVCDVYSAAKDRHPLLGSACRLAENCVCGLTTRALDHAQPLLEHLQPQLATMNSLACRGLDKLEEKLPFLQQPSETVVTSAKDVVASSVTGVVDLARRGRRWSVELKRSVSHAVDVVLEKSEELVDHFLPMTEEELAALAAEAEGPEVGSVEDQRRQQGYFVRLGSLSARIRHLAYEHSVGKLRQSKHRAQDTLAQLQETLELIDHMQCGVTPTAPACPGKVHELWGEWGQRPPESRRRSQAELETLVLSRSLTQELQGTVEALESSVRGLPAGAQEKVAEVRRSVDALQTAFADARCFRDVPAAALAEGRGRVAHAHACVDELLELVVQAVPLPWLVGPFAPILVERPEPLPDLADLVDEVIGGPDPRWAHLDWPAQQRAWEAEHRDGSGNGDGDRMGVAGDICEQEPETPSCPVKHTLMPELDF
Sequence (Q8WTS1 whole entry, looked up): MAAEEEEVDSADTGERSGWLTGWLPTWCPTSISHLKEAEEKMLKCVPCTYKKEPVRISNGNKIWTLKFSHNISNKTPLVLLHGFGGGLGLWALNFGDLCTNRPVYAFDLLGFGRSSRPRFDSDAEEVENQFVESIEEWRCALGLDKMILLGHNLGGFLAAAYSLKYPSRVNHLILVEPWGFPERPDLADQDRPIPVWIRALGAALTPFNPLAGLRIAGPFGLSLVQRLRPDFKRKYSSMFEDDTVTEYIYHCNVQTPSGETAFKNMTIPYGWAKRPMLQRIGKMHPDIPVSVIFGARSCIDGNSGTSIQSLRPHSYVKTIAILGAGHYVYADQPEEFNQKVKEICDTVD
Experiment: ABHD5-PLIN5 interaction inhibitors, primary screen, cell lysate, split luciferase complementation, luminescence (AID 602281);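 further: 0% = DMSO only wells and the 100% control is not disclosed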
Details: Split G. princeps luciferase complementation, 4 h, at 4 µM, hits give high values

SMILES	inhibition
Cc1ccnc(NC(=O)CCC(=O)N(CC(=O)NCc2ccccc2)Cc2ccco2)c1	1.15% (inactive)
COc1ccc(/C=C/C(=O)c2ccc(NS(=O)(=O)c3ccc(C)cc3)cc2)cc1O	46% (active)
Cn1c(=O)[nH]c2c(c(C(=O)O)nn2C)c1=O	18.8% (inactive)
O=C(OCc1cc(Cl)ccc1OC(F)F)c1cccnc1	4.48% (inactive)
CN1CCN(C2Cc3ccc(Cl)cc3Sc3ccc(F)cc32)CC1 (centres undefined)	10.5% (inactive)
CC1(C(=O)O)CCN1C(=O)/C=C/c1ccccc1 (centres undefined)	-1.15% (inactive)
CCOc1ccc(NC(=O)C(C)N2C(=O)c3ccccc3C2=O)cc1 (centres undefined)	-3.97% (inactive)
COc1ccc([N+](=O)[O-])cc1N(CC(=O)Nc1ccccc1C(=O)N1CCOCC1)S(C)(=O)=O	-1.59% (inactive)
CC(C)NC(=S)N1CCN(S(C)(=O)=O)CC1	-5.54% (inactive)
O=C(N/N=C/C=C/c1ccco1)c1cccs1	36.5% (active)
COC(=O)[C@@]12C[C@@H](CC(=O)NCc3cccc(C(F)(F)F)c3)C(=O)N(Cc3ccco3)C1=CCC(C)(C)C2	-1.98% (inactive)
CN(CC(=O)Nc1cccc2c1CCCC2)S(=O)(=O)c1ccc(Cl)cc1	4.76% (inactive)
CCc1ccc(-c2cc(C)no2)cc1S(=O)(=O)NCCc1ccc(S(N)(=O)=O)cc1	-2.59% (inactive)
CC(=O)Oc1ccc(N(C(C)=O)S(=O)(=O)c2ccc3ccccc3c2)cc1Br	6.52% (inactive)
COc1cc(OC)cc(C(=O)NNC(=O)CNC(=O)c2ccc(Br)o2)c1	1.69% (inactive)
O=C(NNc1c2ccccc2nc2ccccc12)c1cc2ccccc2cc1O	26.3% (active)
COc1ccc(C(C[N+](=O)[O-])n2nc(C)cc2C)cc1 (centres undefined)	54.3% (active)
COc1ccccc1C(=O)C(O)c1ccccc1OC (centres undefined)	4.01% (inactive)
CCCn1c(N)c(N(CCOC)C(=O)C2CCCC2)c(=O)[nH]c1=O	-0.19% (inactive)
CCCc1nc2ccccc2n1C(C)C(=O)NC(C)(C)C (centres undefined)	5.62% (inactive)
Cc1ccc(N(C(=O)c2ccc(CN3CCOCC3)o2)C(C(=O)NCCC(C)C)c2cccs2)c(C)c1 (centres undefined)	5.44% (inactive)
COc1cccc(NCCC(=O)c2cccc([N+](=O)[O-])c2)c1	-2.37% (inactive)
CC(=O)Nc1ccc(C(=O)/C=C/c2ccc[nH]2)cc1	11.6% (inactive)

SMILES	inhibition
Cc1ccc(CSCCNC(=O)CN(c2ccc(F)cc2)S(C)(=O)=O)cc1	-1.09% (inactive)
CCCC/C(C)=N/NC(=O)NC1CCCCC1	-3.36% (inactive)
CC1(C)CCSC(/C=C/c2ccccc2)=N1	40.5% (active)
CN(C)CCOC(=O)C(c1ccccc1)C1(O)CCCC1 (centres undefined)	-6.36% (inactive)
CN(C)C(=O)COC(=O)c1cccc(S(=O)(=O)N2CC3(C)CC2CC(C)(C)C3)c1 (centres undefined)	-4.49% (inactive)
CCCC/C=C/c1cccc2nncn12	-0.29% (inactive)
FC(F)(F)c1cc(-c2ccco2)nc(NCc2ccc(Cl)cc2)n1	-5.83% (inactive)
CN(C)CCCN(C(=O)c1ccc(S(=O)(=O)N2CCCCCC2)cc1)c1nc2ccc(Br)cc2s1	22.3% (active)
O=C1CCCC(O)=C1N=Nc1ccc2ncsc2c1	-5.19% (inactive)
Cc1ccccc1CN1C[C@@H]2C[C@@H](c3cn(C)nc3-c3ccccc3)N3CCC[C@@]23C1=O	22.1% (active)
COC(=O)C1(C)NC(c2ccc(C)cc2)C2C(=O)N(c3ccc(F)cc3)C(=O)C21 (centres undefined)	4.79% (inactive)
Cc1cc(SCC(=O)NCCN2C(=O)CSC2=O)nc2ccccc12	1.93% (inactive)
COc1ccc(CNC(=O)C(c2ccc(O)cc2)N(Cc2ccco2)C(=O)c2snc(C(N)=O)c2N)cc1 (centres undefined)	-11.3% (inactive)
COc1cc(SC)ccc1C(=O)Nc1nc(C)cs1	-0.45% (inactive)
Cc1ccc(S(=O)(=O)N(C)C)cc1NC(=O)c1n[nH]c(=O)c2ccccc12	5.24% (inactive)
C/C(=N\NC(=O)c1ccc(C)cc1)C1C(=O)c2ccccc2C1=O	5.2% (inactive)
O=C(Nc1ccccc1Cl)NC1(C(=O)N2CCOCC2)CCCCC1	-0.52% (inactive)
O=C(C(=O)N1CCc2ccccc2C1)c1c[nH]c2ccccc12	0.81% (inactive)
CC1CCC(NS(=O)(=O)c2ccc3c(c2)CC(=O)N3)CC1 (centres undefined)	2.49% (inactive)
Cc1ccc(NNC(=O)c2cccs2)cc1Cl	0.05% (inactive)
C[C@@H]1C[C@@H]2O[C@H]2/C=C\C=C\C(=O)Cc2c(Cl)c(O)cc(O)c2C(=O)O1	27.7% (active)
COC(=O)COc1ccc2c(c1C)O/C(=C\c1ccco1)C2=O	14.5% (inactive)
COc1ccc(C2OC(=O)CC2C(=O)NC(C)C)cc1 (centres undefined)	-1.02% (inactive)

SMILES	inhibition
COc1ccc2sc(-c3ccccc3OC)c(-c3ccc(OCCN4CCCC4)cc3)c2c1	25.4% (active)
O=C(CS(=O)(=O)Cc1ccccc1)Nc1cccnc1	-3.38% (inactive)
Cc1ccc(Cn2c(C)nc3c(c2=O)c2nc4ccccc4nc2n3Cc2ccco2)cc1	65.3% (active)
NC(=O)c1ncn([C@@H]2O[C@H](CNCc3cnc(N4CCOCC4)s3)[C@@H](O)[C@H]2O)n1	-2.34% (inactive)
CC(=O)Nc1ccc(C=CC(=O)c2ccc([N+](=O)[O-])cc2)cc1	27.1% (active)
Cc1ccc(NC(=O)Cn2c(C)csc2=O)cc1	0% (inactive)
COc1ccc(C2NC(=S)NC3=C2CCc2ccccc23)cc1OC (centres undefined)	-20.7% (inactive)
CC(=O)c1ccc(N=C2SCCCN2C(=O)C2CCCCC2)cc1	-0.57% (inactive)
O=C(NNC(=O)c1ccc(Cl)nc1)c1ccc(Br)cc1	-5.62% (inactive)
Cc1ccc(C2=NN(C(=O)CSc3nc(N)cc(N)n3)C(c3ccco3)C2)cc1 (centres undefined)	12.7% (inactive)
Cc1cc(C)nc(NC(=O)/C=C/c2ccc(Cl)cc2)n1	0.69% (inactive)
O=C(CN1CCN(c2ccccc2F)CC1)c1ccc2c(c1)OCO2	1.72% (inactive)
COCCNC(=O)Nc1ccc2nc(-c3ccco3)c(-c3ccco3)nc2c1	22.6% (active)
COc1cc(C)c(C)cc1S(=O)(=O)N1CCCc2ccccc21	3.45% (inactive)
C#CCOCCOCCOCCNc1nc(N2CCOCC2)nc(N2CCN(C(=O)[C@H](Cc3ccc(O)cc3)n3cc(CCO)nn3)CC2)n1	-5.39% (inactive)
Cc1cc(C)c(NC(=O)C[N+](C)(C)CC(O)COc2cccc3ccccc23)c(C)c1 (centres undefined)	33% (active)
CCNC(=O)CC1C(=O)N(c2ccc(OC)cc2)C(=S)N1CCc1ccncc1 (centres undefined)	2.72% (inactive)
CCC(=O)NC(Nc1cc(C)ccn1)(C(F)(F)F)C(F)(F)F	7.47% (inactive)
CC(=O)c1ccc(N2CCN(S(=O)(=O)c3c(C)[nH]c(=O)[nH]c3=O)CC2)cc1	1.36% (inactive)
Cc1cc2c(c(=O)n1C)C(C(C)C)C(C#N)=C(N)O2 (centres undefined)	1.5% (inactive)
O=C(CCN1CCc2ccccc2C(O)(c2ccccc2)C1)c1ccc2c(c1)OCCO2 (centres undefined)	40.8% (active)
C=CCC[C@H](CCCCC)OC(=O)/C=C/[C@H](O)[C@@H](O)C[C@@H](O)CC=C	-7.52% (inactive)
CC1=CC(C)(C)Nc2ccc(OC(=O)CN3C(=O)C4CCCCC4C3=O)cc21 (centres undefined)	75% (active)

SMILES	inhibition
O=C(Nc1ccccc1N1CCCC1)c1ccc(F)c(S(=O)(=O)N2CCOCC2)c1	-7.04% (inactive)
O=C(Nc1cccc(Cl)c1Cl)c1ccccc1NC(=O)C1CC=CCC1C(=O)O (centres undefined)	-5.77% (inactive)
C=CCN(c1ccc(C(N)=O)cc1)S(C)(=O)=O	0.17% (inactive)
CC1=CC(C)(C)Nc2ccc(OC(=O)C(Cc3ccccc3)N3C(=O)C4CCCCC4C3=O)cc21 (centres undefined)	47% (active)
CCCCCNC(=O)C1C(=O)Nc2ccccc2C(=O)N1C(C)(C)C (centres undefined)	4.37% (inactive)
Cc1cn(C2C=CC(CO)O2)c(=O)[nH]c1=O (centres undefined)	6.6% (inactive)
C=CCNC(=S)/N=c1/ccccn1Cc1ccccc1	-6.7% (inactive)
Cc1c(C)c2c(OCC(=O)N[C@@H](C(=O)O)c3ccccc3)cc3c(c2oc1=O)CCC(C)(C)O3	9.96% (inactive)
O=C(Cn1cnc2c(nnn2-c2ccccc2)c1=O)N1CCC(Cc2ccccc2)CC1	7.96% (inactive)
COc1ccccc1/C=C/C(=O)NC1CC2CCC1C2 (centres undefined)	-5.4% (inactive)
O=C1C(Cl)=C(Oc2ccccc2)C(=O)c2ccccc21	84.3% (active)
COCCNc1nnc(SCC(=O)NNC(=O)c2ccco2)s1	0.13% (inactive)
CCC(CC)C(C(=O)NC1CCCC1)N1CCN(c2cc(C)nc3ccccc23)CC1 (centres undefined)	1.05% (inactive)
Cc1ccc(-n2c(SCC(=O)Nc3ncc(Cl)cc3Cl)nc3ccccc32)cc1	-7.45% (inactive)
O=C(COC(=O)c1cnccn1)Nc1cccc2ccccc12	-5.15% (inactive)
CCc1ccc(-c2cc(C(=O)NN3CCN(C)CC3)c3ccccc3n2)cc1	11.1% (inactive)
COC(=O)C[C@H]1C[C@@H]2c3cc(NC(=O)Nc4ccccc4)ccc3O[C@@H]2[C@@H](CO)O1	3.8% (inactive)
CCN(C(=O)c1ccc(Br)cc1)c1ccccc1	0.98% (inactive)
O=C(C1CCCO1)N1CCN(C(=O)C23CC4CC(CC(C4)C2)C3)CC1 (centres undefined)	0.93% (inactive)
O=c1[nH]c(/C=C\c2cccc(C(F)(F)F)c2)nc(O)c1[N+](=O)[O-]	42.7% (active)

Reference: PubChem BioAssay AID602281 (The Scripps Research Institute Molecular Screening Center, 2012)
